From PubChem BioAssay
Gli-Sufu block – antagonists of Gli-Sufu signaling; Sufu-KO-LIGHT fibroblasts, Gli luciferase reporter luminescence; 340,000 compounds, 0.74% hits; inhibition, % at 5 µM; AID 588413;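 active means inhibition above about 55%, limit read from the data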
PAX8 reporter – lowers PAX8-driven luciferase in RMG-I cells. RMG-I TPO-luciferase reporter, SteadyGlo, 24 h. 360,000 compounds, 1.2% hits. inhibition, % at 12.6 µM;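 active means mean replicate inhibition at least 60% with every replicate also reaching 60%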;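 further: luciferase light reporting Pax8 driven TPO promoter activity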
Shn3 3UTR inh – reduces Shn3 3'UTR luciferase signal in osteoblasts; AID 588674; inhibition, % at 12.5 µM; 360,000 compounds, 0.52% hits; Clone20 osteoblast Shn3 3'UTR firefly luciferase, 24 h;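 active means mean inhibition of at least 75% with every replicate also reaching 75%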
Beta apoptosis – blocks beta cell apoptosis; INS-1E cytokine-induced death, ATP luminescence, 48 h; percent of positive-control rescue, neutral wells zero; protection from apoptosis, % (test concentration not listed); 300,000 compounds, 0.8% hits; AID 435005;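 active means Every replicate reaches about 75%, or at least half do and their mean reaches it too, limit read from the data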;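 further: higher means more ATP so stronger rescue from cytokine killing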
CSC inhib – blocks cancer stem cells. inhibition, % at 7.5 µM. cancer stem cell-like cells viability, luminescence. AID 2717. 300,000 compounds, 1.1% hits; in the data active means inhibition above about 75%; tested in HMLE shEcad cells
Mdm2 MdmX PPI – inhibitors of human Mdm2/MdmX interaction | inhibition, % at 8 µM | SaOS-2 split-luciferase Mdm2/MdmX complementation, luminescence | 330,000 compounds, 3% hits | O15151+Q00987 | AID 485346;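 active means inhibition of at least 50% at 8 µM in the primary screen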
Of the large screens only hits and unclear results are named; the others gave an inactive call. Sampled rows, rich in hits. Any-hit rate of the full collection: about 4%.

O=C(NCC1CCCO1)c1cc2ccccc2[nH]1 (stereo not drawn)	none (no result: PAX8 reporter)
CC(=O)C1=C(C)NC(SCC(=O)c2cc(Cl)ccc2Cl)=C(C#N)C1c1ccco1 (stereo not drawn)	Gli-Sufu block 69.3, Shn3 3UTR inh 81.2 (no result: PAX8 reporter, Beta apoptosis, CSC inhib)
Cc1ccc(C(=O)NC(=C(Cl)Cl)S(=O)(=O)c2ccccc2)cc1	CSC inhib 98
CN(C)c1cc(-c2ccccc2)nc(N)n1	none
O=C(Oc1cccc2cccnc12)c1cccc(N2C(=O)C3C4CCC(C4)C3C2=O)c1 (stereo not drawn)	Beta apoptosis 79 (no result: Shn3 3UTR inh)
CNc1ncnc2c1ncn2[C@@H]1O[C@H](CO)[C@@H](O)[C@H]1O	none
OCC1OC(n2ccc3c2ncn2ncnc32)C(O)C1O (stereo not drawn)	PAX8 reporter 72 (no result: Gli-Sufu block, Beta apoptosis, CSC inhib, Mdm2 MdmX PPI)
Cc1ccc(S(=O)(=O)NC2=C(N3CCN(c4ccccc4F)CC3)C(=O)c3ccccc3C2=O)cc1	none
CCn1c2ccccc2c2cc(NC(=O)COc3ccccc3OC)ccc21	none (no result: PAX8 reporter)
Cc1ccc(S(=O)(=O)N2C[C@@H](O)COC[C@H]3O[C@H](CC(=O)N[C@H]4CCN(Cc5ccccc5)C4)CC[C@@H]32)cc1	none (no result: Gli-Sufu block, Shn3 3UTR inh, Beta apoptosis, CSC inhib, Mdm2 MdmX PPI)
FC(F)(F)c1nnc(-c2ccccc2)nc1N1CCCC1	none
COc1ccc(NC(=O)c2nn(C34CC5CC(CC(C5)C3)C4)cc2[N+](=O)[O-])cc1	PAX8 reporter 128
CC(/C=C1\SC(=O)N(CC(=O)Nc2cccc(O)c2)C1=O)=C\c1ccccc1	CSC inhib 117.0 (no result: PAX8 reporter)
O=C(N/N=C/c1ccc(Cl)c([N+](=O)[O-])c1)c1cnccn1	none
CC(/C=C1\SC(=O)N(CC(=O)Nc2ccc(O)cc2)C1=O)=C\c1ccccc1	PAX8 reporter 87.1
Cc1nc(SCc2nc3ccc(Cl)cc3[nH]2)c2oc3ccccc3c2n1	none (no result: CSC inhib)
CC(C)CC(=O)NCc1ccc2[nH]c3c(c2c1)CCCC3	none (no result: CSC inhib)
CCCC(C)c1nnc(NC(=O)COc2ccc3c(c2)OCO3)s1 (stereo not drawn)	CSC inhib 85.3
COc1cc(OC)cc(C(=O)NCCNc2nc3cc(C)cc(C)c3cc2C#N)c1	CSC inhib 77.3
COCC#Cc1cnc2c(c1)C(=O)N([C@H](C)CO)C[C@@H](C)[C@@H](CN(C)C(=O)Nc1cc(F)ccc1F)O2	none (no result: Gli-Sufu block, Shn3 3UTR inh, Beta apoptosis, CSC inhib, Mdm2 MdmX PPI)
CN(C)C(=O)c1cccc(-c2ccc3c(c2)[C@@H]2[C@@H](CCN2C(=O)C2CCOCC2)[C@H](CO)N3)c1	none (no result: Gli-Sufu block, Shn3 3UTR inh, Beta apoptosis, CSC inhib, Mdm2 MdmX PPI)
Cc1ccc(SC(=O)c2c(C)noc2-c2cc(C)on2)cc1	CSC inhib 81
O=S(=O)(O)c1cccc2c(N=Nc3ccc(O)c4ncccc34)cccc12	none (no result: PAX8 reporter, Mdm2 MdmX PPI)
COc1cccc(Nc2nc(-c3ccc(O)cc3)cs2)c1	CSC inhib 116.6 (no result: PAX8 reporter)
CN1C[C@@H]2[C@@H]3C(=O)N(Cc4ccccc4)C(=O)[C@@H]3[C@](Cc3ccccc3)(C1=O)N2C(=O)c1ccc(C(C)(C)C)cc1	PAX8 reporter 99.5 (no result: Beta apoptosis, CSC inhib, Mdm2 MdmX PPI)
C[C@@H]1CN([C@H](C)CO)C(=O)c2cc(NC(=O)C3CC3)ccc2O[C@@H]1CN(C)S(=O)(=O)c1ccc(F)cc1	none (no result: Gli-Sufu block, Shn3 3UTR inh, Beta apoptosis, CSC inhib, Mdm2 MdmX PPI)
CO[C@H]1CN(C)C(=O)c2ccc(NC(=O)Cc3ccccc3)cc2OC[C@@H](C)N(C(=O)c2ccccc2F)C[C@H]1C	none (no result: Gli-Sufu block, Shn3 3UTR inh, Beta apoptosis, CSC inhib, Mdm2 MdmX PPI)
C[C@H]1CN([C@@H](C)CO)C(=O)c2cc(NS(=O)(=O)c3ccc(F)cc3)ccc2O[C@H]1CN(C)C	none (no result: Gli-Sufu block, Shn3 3UTR inh, Beta apoptosis, CSC inhib, Mdm2 MdmX PPI)
O=C(OCCC12CC3CC(CC(C3)C1)C2)c1ccc(NCc2cc(O)ccc2O)cc1	Gli-Sufu block 82, Shn3 3UTR inh 99 (no result: Beta apoptosis, CSC inhib, Mdm2 MdmX PPI)
COc1cc(/C=N/NC(=O)c2ccc(CN3C(=O)c4cccc5cccc3c45)cc2)cc(OC)c1O	PAX8 reporter 98
